Screening data as filed in PubChem.
SARS PLP yeast: qHTS of Yeast-based Assay for SARS-CoV PLP | S. cerevisiae expressing SARS-CoV PLpro, growth rescue | 330,000 compounds, 0.19% hits | AID 485353, 2010 | Potency, µM (series often up to 32.9 µM), for inactives: top-dose activity, positive = growth rescue, usual class: activators; calls by dose curve; note: potency is the fitted concentration of half-maximal effect; 0% is about no effect; nearly all actives have a fitted effect of over 55% in size
CHX counter: Cycloheximide Counterscreen for Small Molecule Inhibitors of Shiga Toxin; cell reporter, cycloheximide protein synthesis inhibition counterscreen; max response, %; 300,000 compounds, 12% hits; AID 2314, 2010; in the data active = max response mostly above about 13%, no sharp cut-off; inactive = mostly below about 14%; note: read at 38.3 µM for the half of the compounds with a filed dose; 0% is about no effect
Shiga inhibitor: A qHTS for Small Molecule Inhibitors of Shiga Toxin. Vero cells, Shiga toxin protein synthesis inhibition reporter. inhibition, % at 38.7 µM. 290,000 compounds, 9.2% hits; in the data active = inhibition mostly above about 28%, no sharp cut-off; inactive = mostly below about 43%; note: 0% is about no effect
Pf growth 48h: Primary qHTS for delayed death inhibitors of the malarial parasite plastid, 48 hour incubation; P. falciparum luciferase growth in erythrocytes, 48 h; Potency, µM (top dose mostly 28.7 µM), for the others: at the highest dose activity change, negative = inhibition, hits mostly inhibitors; 310,000 compounds, 5.9% hits; note: potency is the fitted concentration of half-maximal effect; % is set by controls: 0 for no effect and ±100 for the full control effect
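First compound was added to culture medium, then infected red cells at 0.1% parasitemia and 2% hematocrit (final). After incubation at 37 C under 5% CO2, luciferase detection reagent was dispensed and light output recorded.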
NS1 inh: qHTS Assay for Inhibitors of Influenza NS1 Protein Function. 270,000 compounds, 0.4% hits. Potency, µM (highest dose often 46.1 µM), inactives show top-dose activity, positive = more growth; calls by dose curve; note: potency is the fitted concentration of half-maximal effect; actives are rising curves; nearly all actives have a fitted effect of over 50% in size
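Recovery from NS1-induced slow growth read by OD600 in budding yeast switched to galactose assay medium (pH 6.0, -URA) at 1:100 dilution. Compound 23 nl per well; the matching strain lacking NS1 serves as control.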
Pf growth 96h: Primary qHTS for delayed death inhibitors of the malarial parasite plastid, 96 hour incubation | P. falciparum luciferase reporter growth, 96 h | Potency, µM (highest dose often 28.7 µM), for inactives: at the highest dose activity change, negative = inhibition, most hits filed as inhibitors | 320,000 compounds, 6.9% hits | AID 504834, 2011; note: potency is the fitted concentration of half-maximal effect; % is set by controls: 0 for no effect and ±100 for the full control effect
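P. falciparum expressing integrated firefly luciferase, in erythrocytes at 2% hematocrit, 0.05% parasitemia, incubated with compounds 96 h at 37 C, 5% CO2. Growth inhibition read as loss of luminescence; two-generation exposure targets delayed-death apicoplast inhibitors.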
The depositor's hits bear a star; ? = inconclusive; . = no result given; [ ] = remark or other dose. Hits are enriched below; roughly 21% of the tested compounds scored in any of these assays. Unless noted, calls come from the whole dose curve; as a rule, active = well fitted inhibition curve with a large enough effect; inconclusive = small, poorly fitted or top-dose-only effect, or another doubt; inactive = no such curve, though single readings can be large or run the other way.

SMILES	SARS PLP yeast	CHX counter	Shiga inhibitor	Pf growth 48h	NS1 inh	Pf growth 96h
COc1ccc(C)cc1NC(=O)COC(C)=O	-3%	2	20	.	-8%	6%
Cc1cccc(C(=O)Nc2nnc(SCC(=O)Nc3ccc4c(c3)oc3ccccc34)s2)c1	14%	-4	15	46%	2%	10%
Cc1ccc(C)c(N2CCN(C(=O)c3cc4sccc4n3C)CC2)c1	-15%	19	57	?	-31%	37%
COc1cc2cnc(CCO[C@H]3CCCCO3)cc2cc1OC	4%	.	.	.	.	.
Cc1ccc(S(=O)(=O)CCC(=O)OC(C)c2nnc(-c3cccs3)o2)cc1 (stereo not drawn)	0%	.	.	.	.	.
CCC(=O)NC(c1ccc(N(C)C)cc1)c1c(O)ccc2ccccc12 (stereo not drawn)	0%	-1	18	?	1%	?
CSc1ccccc1OCc1cc(C(=O)NCCC2=CCCCC2)no1	-7%	21	28*	0%	3%	4%
CCOc1ccc(NC(=O)CCN2CCN(C)CC2)cc1	13%	-3	-12	12%	-18%	0%
Cc1ccc(-c2nnc(N)o2)cc1	10%	14	30	19%	6%	2%
CN1CCN(c2ccc(S(=O)(=O)N3CCCCC3)cc2NC(=O)CSCc2ccccc2)CC1	-1%	-3	2	?	1%	?
COc1cc(C(=O)N/N=C/c2cn(Cc3cccc(F)c3)c3ccccc23)ccc1O	7%	4	17	-28%	8%	1.7µM*
NC(=O)c1ccc(NC(=O)CN2CCN(c3ccc(Cl)cc3)CC2)cc1	0%	-5	-18	7%	.	12µM*
CCCc1cc(=O)oc2c(C)c(OC(C)C(=O)NCCN3CCOCC3)ccc12 (stereo not drawn)	0%	-4	-6	-10%	-4%	?
COc1ccc(C(=O)C(OC(=O)c2ccccc2)c2ccccc2)cc1 (stereo not drawn)	-12%	49*	104*	61%	10%	60%
COc1cccc(C(=O)O/N=C(\N)c2ccncc2)c1OC	5%	35*	27*	0%	0%	66%
COC(=O)c1sc(NC(=S)NC(=O)c2ccccc2C)nc1C	0%	-2	38	45%	9%	?
COC(=O)CCn1[nH]c(=O)c2ccccc2c1=O	-9%	-2	-10	0%	3%	9.3µM*
CC1=C(C)CC2(SC1)C(=O)N(c1ccccc1)N=C2N (stereo not drawn)	2%	23*	48*	40%	.	8%
COC(=O)c1ccc(COn2nnc3ccccc32)cc1	-7%	39*	97*	306%	.	295%
O=C(Nc1ccc(N2CCOCC2)cc1)c1cc(-n2cnnc2)ccc1Cl	3%	-3	-3	10%	5%	-10%
O=C(NCCc1ccccc1)C1CCCN(c2nc3ccccc3s2)C1 (stereo not drawn)	-1%	-3	-8	3%	-12%	36%
CC(Sc1ncnc2c1cnn2-c1ccccc1)C(=O)NCC1CCCO1 (stereo not drawn)	-11%	20*	64	-3%	-5%	?
COc1ccc(NS(=O)(=O)c2cccc(C(=O)N/N=C/c3ccc(O)cc3)c2)cc1	0%	1	17	-31%	.	2%
CC(C)C(NC(=O)OCc1ccccc1)C(=O)N1CCOCCOCCOCC1 (stereo not drawn)	13%	-3	21	1%	.	-27%
O=C(/C=C/Nc1ccc(F)c(F)c1)c1ccc(Br)cc1	9%	57*	93*	289%	-11%	43%
SMILES	SARS PLP yeast	CHX counter	Shiga inhibitor	Pf growth 48h	NS1 inh	Pf growth 96h
O=C(NCc1ccccc1)c1ccc(NC(=O)c2ccco2)cc1	1%	-4	6	9%	2%	46%
COC(=O)c1ccc2nc(NC(=O)C3CCCCC3)sc2c1	0%	24*	18	126%	2%	?
COc1nc(Cl)nc(Cl)c1Cl (tested in a mixture with another compound)	.	.	.	.	5%	.
CC1=Nc2ccccc2N=C(NC(=O)CN2CCN(c3ccccc3)CC2)C1c1ccccc1 (stereo not drawn)	0%	2	-9	5.9µM*	-2%	?
O=C(CCN1CCOCC1)NNC(=O)c1ccc([N+](=O)[O-])cc1[N+](=O)[O-]	4%	.	.	.	.	.
CC(Oc1ccccc1F)c1nnc(SCC(=O)N(c2ccccc2)C2CCS(=O)(=O)C2)o1 (stereo not drawn)	1%	.	.	.	.	.
Cc1cc(NS(=O)(=O)c2ccc(NC(=O)c3ccc([N+](=O)[O-])c(Cl)c3)cc2)no1	0%	-1	-29	-14%	-5%	?
CC1(C)Cc2c(cnn2-c2ccccc2)-c2c1c1ccccc1n2CC(O)CCl (stereo not drawn)	-47%	1	-6	12µM*	20%	?
CC(C)CN1CCN(Cc2cn(C)c3ccccc23)CC1CCO (stereo not drawn)	-9%	-1	-3	-7%	28%	?
Cc1cc(C(=O)COC(=O)[C@H](C)NC(=O)c2ccco2)c(C)n1Cc1ccco1	-1%	35*	59*	478%	.	12%
COc1ccc(CC(=O)OCC(=O)NC(=O)NC2CCCCC2)cc1	-11%	-2	-13	0%	-52%	9%
COc1ccc(CN(C)C(=O)Cc2ccc(S(=O)(=O)N3CCOCC3)s2)cc1OC	4%	.	.	-18%	.	-25%
COc1ccc(OC)c(S(=O)(=O)N2CCC(C(=O)Nc3ccccc3)CC2)c1	2%	-1	-18	7%	4%	?
CC(C)C(O)(C#CCN1CCCCC1)C(C)C	?	-1	38	1%	13%	?
COc1ccc2cc3cc(C(=O)NCCCN4CCc5ccccc5C4)sc3nc2c1	9%	35*	71*	?	7%	?
CCCn1c(=N)n(CC(O)c2ccc(C)cc2)c2ccccc21 (stereo not drawn)	1%	-1	31	5.2µM*	-1%	4.1µM*
COC(=O)[C@H](CCSC)NC(=O)Cn1cnc2c(OCc3ccccc3)ncnc21	-2%	.	.	.	.	.
CN(C)S(=O)(=O)c1cccc(NC(=O)c2cccc(S(=O)(=O)N3CCCCCC3)c2)c1	1%	.	.	13µM*	.	4.7µM*
